Test [1] concerns the target Rho-associated protein kinase 1 (Homo sapiens) (UniProt Q13464). Particulars: at 1 µM.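 Further: reported values are mean percent inhibition of ROCK1.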
The target of test [2] is Rho-associated protein kinase 2 (Homo sapiens) (UniProt O75116). Particulars: at 0.1 µM.
Test [3] shares this target. Particulars: at 1 µM.
The target in test [4] is Ribosomal protein S6 kinase alpha-1 (Homo sapiens) (UniProt Q15418). Particulars: at 0.1 µM.
Test [5] shares this target. Particulars: at 1 µM.
Test [6] addresses Ribosomal protein S6 kinase alpha-3 (Homo sapiens) (UniProt P51812). Particulars: at 0.1 µM.
For test [7] the target is unchanged. Particulars: at 1 µM.
Test [8] deals with Ribosomal protein S6 kinase alpha-2 (Homo sapiens) (UniProt Q15349). Particulars: at 0.1 µM.
Test [9] has the same target. Particulars: at 1 µM.
Test [10] deals with Ribosomal protein S6 kinase alpha-6 (Homo sapiens) (UniProt Q9UK32). Particulars: at 0.1 µM.
Test [11] has the same target. Particulars: at 1 µM.
In test [12] the target is T1, Serine/threonine-protein kinase Sgk1 (Homo sapiens) (UniProt O00141).
T1 sequence (whole entry): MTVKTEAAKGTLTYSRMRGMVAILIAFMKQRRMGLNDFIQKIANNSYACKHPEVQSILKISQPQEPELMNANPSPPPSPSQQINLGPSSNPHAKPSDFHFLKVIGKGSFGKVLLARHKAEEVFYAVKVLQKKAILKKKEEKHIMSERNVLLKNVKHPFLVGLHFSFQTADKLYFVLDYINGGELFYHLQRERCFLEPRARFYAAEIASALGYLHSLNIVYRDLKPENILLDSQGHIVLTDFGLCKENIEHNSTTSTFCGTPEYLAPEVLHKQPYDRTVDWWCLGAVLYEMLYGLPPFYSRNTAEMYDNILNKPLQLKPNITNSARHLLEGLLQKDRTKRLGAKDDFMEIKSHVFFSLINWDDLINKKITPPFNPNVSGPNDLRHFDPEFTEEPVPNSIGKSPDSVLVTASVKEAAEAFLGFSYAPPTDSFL
Particulars: at 0.1 µM.

Test [13] has as its target T1, Serine/threonine-protein kinase Sgk1 (Homo sapiens). Particulars: at 1 µM.
Test [14] concerns the target T2, Serine/threonine-protein kinase Sgk2 (Homo sapiens) (UniProt Q9HBY8).
T2 sequence (whole entry): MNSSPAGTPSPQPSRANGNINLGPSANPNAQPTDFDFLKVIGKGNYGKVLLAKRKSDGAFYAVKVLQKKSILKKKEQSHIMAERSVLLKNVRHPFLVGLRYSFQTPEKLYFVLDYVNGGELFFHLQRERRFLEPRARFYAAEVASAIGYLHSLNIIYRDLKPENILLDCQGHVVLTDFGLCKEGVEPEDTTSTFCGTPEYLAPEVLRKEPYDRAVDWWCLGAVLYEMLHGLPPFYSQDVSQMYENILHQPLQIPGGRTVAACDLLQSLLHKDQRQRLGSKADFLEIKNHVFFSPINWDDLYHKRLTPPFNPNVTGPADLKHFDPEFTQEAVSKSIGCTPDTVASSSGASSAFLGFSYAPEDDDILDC
Particulars: at 0.1 µM.

The target of test [15] is T2, Serine/threonine-protein kinase Sgk2 (Homo sapiens). Particulars: at 1 µM.
Test [16] addresses T3, Serine/threonine-protein kinase Sgk3 (Homo sapiens) (UniProt Q96BR1).
T3 sequence (whole entry): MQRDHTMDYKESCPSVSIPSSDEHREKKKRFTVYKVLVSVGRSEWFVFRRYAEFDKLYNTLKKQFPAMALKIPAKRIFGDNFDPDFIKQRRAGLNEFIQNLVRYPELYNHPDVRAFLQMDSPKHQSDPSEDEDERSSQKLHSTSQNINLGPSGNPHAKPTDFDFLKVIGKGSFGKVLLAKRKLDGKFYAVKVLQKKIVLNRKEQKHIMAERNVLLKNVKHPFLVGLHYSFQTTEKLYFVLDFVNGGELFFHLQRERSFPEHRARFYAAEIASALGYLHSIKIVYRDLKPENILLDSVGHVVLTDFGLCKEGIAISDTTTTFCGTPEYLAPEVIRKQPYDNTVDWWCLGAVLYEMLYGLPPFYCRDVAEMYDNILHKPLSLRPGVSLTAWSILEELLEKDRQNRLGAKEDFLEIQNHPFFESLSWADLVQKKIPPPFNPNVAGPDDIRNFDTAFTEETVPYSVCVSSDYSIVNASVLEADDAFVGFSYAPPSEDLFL
Particulars: at 0.1 µM.

Test [17] addresses T3, Serine/threonine-protein kinase Sgk3 (Homo sapiens). Particulars: at 1 µM.
For test [18], the target named is 5'-AMP-activated protein kinase catalytic subunit alpha-1 (Homo sapiens) (UniProt Q13131). Particulars: at 0.1 µM.
The target is the same in test [19]. Particulars: at 1 µM.
The target in test [20] is 5'-AMP-activated protein kinase catalytic subunit alpha-2 (Homo sapiens) (UniProt P54646). Particulars: at 0.1 µM.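 Further: mean inhibition measured on the AMPK complex of alpha2, beta1 and gamma1 subunits.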

Drawing on ChEMBL document CHEMBL1961873, “Compounds: GSK PKIS; Assays: Nanosyn kinase panel” (2012), this text covers inhibition for seven molecules.

The structures appear in SMILES notation.

Rho-associated protein kinase 1 (Homo sapiens), sequence (Q13464 2-1354 limits assumed): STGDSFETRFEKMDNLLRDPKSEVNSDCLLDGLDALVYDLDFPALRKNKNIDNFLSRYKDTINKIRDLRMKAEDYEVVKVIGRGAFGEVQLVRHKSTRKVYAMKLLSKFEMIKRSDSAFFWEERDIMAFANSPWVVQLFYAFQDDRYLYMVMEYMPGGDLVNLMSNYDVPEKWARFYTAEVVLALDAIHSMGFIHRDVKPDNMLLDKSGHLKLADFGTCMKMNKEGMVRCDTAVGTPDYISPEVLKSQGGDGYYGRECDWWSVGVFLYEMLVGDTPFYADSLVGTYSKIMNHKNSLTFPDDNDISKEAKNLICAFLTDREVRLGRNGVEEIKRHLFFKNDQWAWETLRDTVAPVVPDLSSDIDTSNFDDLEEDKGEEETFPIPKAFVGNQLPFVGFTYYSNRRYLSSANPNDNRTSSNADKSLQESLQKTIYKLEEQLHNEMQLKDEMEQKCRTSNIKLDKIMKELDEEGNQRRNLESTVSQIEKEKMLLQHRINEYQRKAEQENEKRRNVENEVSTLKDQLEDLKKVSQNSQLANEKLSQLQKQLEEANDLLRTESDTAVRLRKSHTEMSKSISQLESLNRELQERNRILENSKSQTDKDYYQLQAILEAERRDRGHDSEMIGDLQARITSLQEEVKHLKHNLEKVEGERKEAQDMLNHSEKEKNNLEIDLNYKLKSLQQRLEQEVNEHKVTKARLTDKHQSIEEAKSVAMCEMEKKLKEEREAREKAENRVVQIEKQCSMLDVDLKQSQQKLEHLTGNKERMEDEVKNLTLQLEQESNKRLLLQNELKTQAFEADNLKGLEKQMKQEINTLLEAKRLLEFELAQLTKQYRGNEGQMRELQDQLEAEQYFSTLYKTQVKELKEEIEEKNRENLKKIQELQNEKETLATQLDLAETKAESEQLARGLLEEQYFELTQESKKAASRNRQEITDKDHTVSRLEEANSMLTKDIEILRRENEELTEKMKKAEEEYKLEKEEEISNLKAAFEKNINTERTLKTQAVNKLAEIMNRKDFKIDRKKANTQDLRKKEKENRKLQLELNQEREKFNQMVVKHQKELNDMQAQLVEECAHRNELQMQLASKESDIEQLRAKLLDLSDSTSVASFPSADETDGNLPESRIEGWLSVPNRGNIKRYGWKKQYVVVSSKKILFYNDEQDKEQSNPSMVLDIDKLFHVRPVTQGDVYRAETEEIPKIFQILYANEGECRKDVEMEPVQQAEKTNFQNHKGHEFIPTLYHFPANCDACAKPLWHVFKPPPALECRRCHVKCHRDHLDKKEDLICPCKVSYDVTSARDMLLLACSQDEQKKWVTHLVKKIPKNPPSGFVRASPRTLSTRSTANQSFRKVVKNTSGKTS
5'-AMP-activated protein kinase catalytic subunit alpha-2 (Homo sapiens), sequence (P54646 whole entry, looked up): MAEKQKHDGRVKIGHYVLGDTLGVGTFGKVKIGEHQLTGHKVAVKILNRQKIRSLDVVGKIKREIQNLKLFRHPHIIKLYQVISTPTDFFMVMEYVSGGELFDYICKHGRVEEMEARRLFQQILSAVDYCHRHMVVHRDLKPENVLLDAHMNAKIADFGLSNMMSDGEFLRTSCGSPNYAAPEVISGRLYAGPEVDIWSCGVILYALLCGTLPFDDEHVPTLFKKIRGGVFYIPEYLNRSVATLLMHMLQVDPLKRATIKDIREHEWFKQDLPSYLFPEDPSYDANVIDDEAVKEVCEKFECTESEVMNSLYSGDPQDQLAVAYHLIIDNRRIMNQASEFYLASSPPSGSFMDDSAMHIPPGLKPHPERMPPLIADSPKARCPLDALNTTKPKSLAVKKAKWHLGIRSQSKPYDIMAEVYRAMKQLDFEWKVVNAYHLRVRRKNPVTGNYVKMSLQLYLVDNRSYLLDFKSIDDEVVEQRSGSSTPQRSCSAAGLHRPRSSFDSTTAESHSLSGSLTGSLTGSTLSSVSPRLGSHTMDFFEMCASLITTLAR
Ribosomal protein S6 kinase alpha-6 (Homo sapiens), sequence (Q9UK32 whole entry): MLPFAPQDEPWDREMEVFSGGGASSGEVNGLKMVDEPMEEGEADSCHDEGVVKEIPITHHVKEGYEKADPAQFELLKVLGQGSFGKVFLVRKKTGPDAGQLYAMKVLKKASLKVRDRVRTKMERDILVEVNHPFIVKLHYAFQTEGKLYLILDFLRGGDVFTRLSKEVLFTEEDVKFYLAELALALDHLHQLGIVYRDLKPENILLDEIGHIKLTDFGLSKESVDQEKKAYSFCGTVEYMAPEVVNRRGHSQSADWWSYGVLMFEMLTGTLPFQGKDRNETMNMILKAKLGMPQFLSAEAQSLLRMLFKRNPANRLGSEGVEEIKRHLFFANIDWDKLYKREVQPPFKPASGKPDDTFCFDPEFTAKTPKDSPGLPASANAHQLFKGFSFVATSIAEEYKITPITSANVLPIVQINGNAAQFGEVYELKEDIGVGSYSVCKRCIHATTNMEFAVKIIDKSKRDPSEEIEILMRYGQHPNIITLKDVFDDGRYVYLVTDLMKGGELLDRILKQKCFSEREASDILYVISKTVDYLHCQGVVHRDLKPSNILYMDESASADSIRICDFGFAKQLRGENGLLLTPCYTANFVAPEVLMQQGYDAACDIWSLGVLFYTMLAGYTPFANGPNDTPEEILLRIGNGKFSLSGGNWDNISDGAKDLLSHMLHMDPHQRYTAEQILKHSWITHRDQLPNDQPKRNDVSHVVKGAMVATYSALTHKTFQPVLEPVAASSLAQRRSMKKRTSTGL
Rho-associated protein kinase 2 (Homo sapiens), sequence (O75116 whole entry, looked up): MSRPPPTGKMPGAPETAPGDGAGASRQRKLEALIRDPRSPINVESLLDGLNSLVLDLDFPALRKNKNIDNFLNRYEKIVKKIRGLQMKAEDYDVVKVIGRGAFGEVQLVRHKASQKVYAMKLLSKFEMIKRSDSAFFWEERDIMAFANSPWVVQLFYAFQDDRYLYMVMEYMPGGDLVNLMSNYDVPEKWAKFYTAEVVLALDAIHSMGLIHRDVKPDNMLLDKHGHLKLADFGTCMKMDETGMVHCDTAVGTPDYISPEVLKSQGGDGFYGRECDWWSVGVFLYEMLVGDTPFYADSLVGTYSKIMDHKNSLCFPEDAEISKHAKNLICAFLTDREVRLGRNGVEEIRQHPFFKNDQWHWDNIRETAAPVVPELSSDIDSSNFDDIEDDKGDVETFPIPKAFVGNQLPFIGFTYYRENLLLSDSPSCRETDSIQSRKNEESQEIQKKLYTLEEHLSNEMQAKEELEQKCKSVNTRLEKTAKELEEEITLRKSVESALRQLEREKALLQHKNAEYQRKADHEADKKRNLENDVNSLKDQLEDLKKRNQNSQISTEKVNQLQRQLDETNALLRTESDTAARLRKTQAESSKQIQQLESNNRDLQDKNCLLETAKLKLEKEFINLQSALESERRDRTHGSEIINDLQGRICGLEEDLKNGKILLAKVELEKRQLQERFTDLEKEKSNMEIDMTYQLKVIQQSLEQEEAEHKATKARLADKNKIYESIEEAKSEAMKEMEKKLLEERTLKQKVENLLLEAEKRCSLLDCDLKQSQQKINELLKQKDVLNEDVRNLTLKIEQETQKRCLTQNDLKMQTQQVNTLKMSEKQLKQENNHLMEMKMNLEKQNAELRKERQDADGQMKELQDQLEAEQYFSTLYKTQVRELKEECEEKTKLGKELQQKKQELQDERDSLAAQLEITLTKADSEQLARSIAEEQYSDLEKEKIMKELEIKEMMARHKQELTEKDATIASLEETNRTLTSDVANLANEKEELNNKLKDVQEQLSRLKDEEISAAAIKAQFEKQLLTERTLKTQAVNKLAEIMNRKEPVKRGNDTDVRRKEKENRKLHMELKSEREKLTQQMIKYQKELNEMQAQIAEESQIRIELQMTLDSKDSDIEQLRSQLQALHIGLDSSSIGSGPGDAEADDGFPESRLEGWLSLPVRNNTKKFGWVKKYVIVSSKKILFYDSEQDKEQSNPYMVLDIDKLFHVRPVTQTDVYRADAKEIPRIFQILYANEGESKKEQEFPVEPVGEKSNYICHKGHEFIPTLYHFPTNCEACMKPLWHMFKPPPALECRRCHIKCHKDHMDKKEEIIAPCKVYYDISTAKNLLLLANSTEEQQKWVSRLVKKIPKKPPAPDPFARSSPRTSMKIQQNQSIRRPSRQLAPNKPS
Ribosomal protein S6 kinase alpha-3 (Homo sapiens), sequence (P51812 whole entry): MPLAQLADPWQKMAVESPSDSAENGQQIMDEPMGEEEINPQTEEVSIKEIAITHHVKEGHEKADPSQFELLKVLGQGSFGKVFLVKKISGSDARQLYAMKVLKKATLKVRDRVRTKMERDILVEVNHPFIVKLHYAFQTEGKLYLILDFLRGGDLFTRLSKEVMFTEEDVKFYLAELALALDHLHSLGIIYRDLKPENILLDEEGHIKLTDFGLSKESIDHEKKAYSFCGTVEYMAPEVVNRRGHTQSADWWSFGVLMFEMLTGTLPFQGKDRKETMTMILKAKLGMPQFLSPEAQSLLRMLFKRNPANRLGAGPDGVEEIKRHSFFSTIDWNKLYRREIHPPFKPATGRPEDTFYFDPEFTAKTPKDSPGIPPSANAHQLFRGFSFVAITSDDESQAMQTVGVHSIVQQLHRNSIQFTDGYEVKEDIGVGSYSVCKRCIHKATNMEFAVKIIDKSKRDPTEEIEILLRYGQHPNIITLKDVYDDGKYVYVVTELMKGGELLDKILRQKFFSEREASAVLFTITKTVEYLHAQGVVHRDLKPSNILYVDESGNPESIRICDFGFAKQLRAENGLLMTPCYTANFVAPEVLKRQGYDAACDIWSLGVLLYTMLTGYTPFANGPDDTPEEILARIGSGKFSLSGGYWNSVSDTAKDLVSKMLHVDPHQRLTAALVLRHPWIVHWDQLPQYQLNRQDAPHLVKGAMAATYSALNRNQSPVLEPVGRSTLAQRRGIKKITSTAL

For orientation: inhibition means the relative decrease from the control value, in per cent. In the case of `ON=C1CCc2cc(-c3nc(C4CCNCC4)[nH]c3-c3ccncc3)ccc21`, the inhibition in test [1] was 0.82%; in test [2], -1.08%; in [3] it was -0.29%; in test [4] it was -1.46%; in test [5], -1.99%; in test [6], -1%. In addition, the inhibition was -0.39% in [7]; 0.31% in test [8]; 1.01% in [9]; 0.13% in test [10]; -0.49% in [11]; 0.64% in [12]. Further, the inhibition in test [13] was 0.87%; in test [14], -0.56%; in [15] it was -1.29%; in test [16], -1.46%; in test [17], -0.07%; in test [18], -0.26%. The inhibition in [19] was -1.59%; in [20], -1.32%.

As for `O=C1Nc2ccccc2/C1=C/Nc1ccc2[nH]c(=O)[nH]c2c1`, the inhibition in [1] turned out to be 4.42%; in [2], 3.76%; in test [3], 13.7%; in [4] it was 3.61%; in test [5] it was 20.9%; in [6], 2.19%. In addition, the inhibition in test [7] amounted to 14.7%; in [8] it was 4.19%; in [9] it was 20.5%; in [10], 2.19%; in test [11], 16.3%; in test [12], 5.08%. The inhibition turned out to be 22.7% in [13]; 1.44% in [14]; 13.4% in test [15]; 3.83% in [16]; 9.07% in test [17]; 6.25% in test [18]. Also, the results for the inhibition in test [19] and in [20] were 20% and 4.32%, respectively.

For `CS(=O)(=O)CCNCc1nc(-c2ccc3ncnc(Nc4ccc(OCc5cccc(C(F)(F)F)c5)cc4)c3c2)cs1`, the inhibition in test [1] was -0.55%; in test [2], 0.87%; in [3], 1.92%; in test [4], -1.01%; in test [5], 0.29%; in test [6] it was 1.21%. Moreover, the inhibition in test [7] was 1.84%; in test [8] it was 1.45%; in test [9], 2.09%; in test [10], 0.32%; in test [11], 0.37%; in [12], -0.21%. The inhibition in test [13] was -1.85%; in test [14], 3.52%; in test [15] it was 2.19%; in [16] it was 1.04%; in [17], 1.17%; in test [18] it was 1.78%. Moreover, the inhibition in [19] was 2.03%; in [20], 3.05%.

Turning to `NS(=O)(=O)c1cccc(-c2cc3ccncc3cc2OCc2ccccc2)c1`, the inhibition in test [1] was 2.75%; in test [2] it was 2.25%; in test [3], 2.26%; in test [4], 1.02%; in test [5], 2.9%; in [6], 0.82%. Moreover, the inhibition was determined as 2.13% in test [7]; 2.81% in [8]; 2.38% in [9]; 2.55% in test [10]; 3.01% in [11]; 3.46% in [12]. The inhibition was 3.63% in [13]; 5.08% in test [14]; 6.91% in test [15]; 9.81% in test [16]; 1.63% in test [17]; 4.1% in test [18]. Besides, the inhibition is 5.8% in test [19] and -0.75% in test [20].

Regarding `Nc1nccc(-c2c(-c3ccc(F)cc3)nn3cc(C(F)(F)F)ccc23)n1`, the inhibition was -0.27% in [1]; -1.57% in test [2]; 0.18% in test [3]; 0.48% in [4]; 0.53% in test [5]; -0.83% in test [6]. Moreover, the inhibition was -1.02% in test [7]; 0.95% in test [8]; 0.63% in test [9]; -1.83% in test [10]; -1.48% in [11]; 1.36% in test [12]. In addition, the inhibition in test [13] is 0.06%; in test [14] it was 2.28%; in [15], -4.03%; in [16], 3.01%; in test [17] it was -3.28%; in test [18], -1.23%. Besides, the inhibition in test [19] is -0.36%; in test [20], 0.94%.

In the case of `N#Cc1cccc(Nc2nccc(-c3cnn4ncccc34)n2)c1`, the inhibition was 5.33% in [1]; 3.28% in [2]; 12.4% in test [3]; 2.54% in [4]; 7.07% in test [5]; 0.17% in test [6]. Besides, the inhibition in [7] amounted to 4.03%; in test [8], 2.01%; in test [9], 4.16%; in [10], 1.51%; in test [11], 8.8%; in [12], 2.22%. For the same molecule, the inhibition is 10.4% in test [13]; 4.89% in [14]; 5.14% in test [15]; 5.14% in test [16]; 7.33% in test [17]; 2.67% in test [18]. In addition, the inhibition in [19] was 10.4%; in test [20] it was 2.03%.

Take `COc1cccc(-n2ncc3c(N/N=C/c4ccc(C)cc4)ncnc32)c1`: the inhibition is 4.15% in test [1]; 3.08% in test [2]; 5.34% in [3]; 2.5% in test [4]; 6.59% in test [5]; 0.75% in test [6]. Moreover, the inhibition in test [7] was found to be 5.14%; in test [8], 3.75%; in [9] it was 4.8%; in test [10], 0.68%; in [11] it was 3.14%; in test [12] it was 0.12%. Moreover, the inhibition in test [13] came out at 3.62%; in [14] it was 1.23%; in test [15], 2.8%; in test [16], 3.8%; in test [17], 2.61%; in test [18], 1.9%. The inhibition in test [19] is 6.98%; in test [20], 7.16%.
